Measured values: the supplement of paper PMC10121225
Counter-ions that a name gives are not always drawn.

What follows are molecules tested on hN + hpA co-culture (H1 iNGN2 human neurons + human primary astrocytes) (assay: presynaptic density (SYNAPSIN1 puncta per MAP2 neurite area), Z-score vs DMSO controls; higher = more presynaptic puncta (synapse-promoting)). Details: 3 µM; 72 h.
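Further: immunostained co-cultures imaged by high-content microscopy, Z-score per plate against mean and SD of 0.1% DMSO wells, compounds added on differentiation day 18, analysed day 21.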

Compound	presynaptic density (Z-score)
COc1ccccc1OCCNCC(O)COc1cccc2[nH]c3ccccc3c12 (centres undefined)	-1.2
Nc1nc(N)c2nc(-c3ccccc3)c(N)nc2n1 [Triamterene]	-0.407
CCOC(=O)CCNc1cc(N2CCc3ccccc3CC2)nc(-c2ccccn2)n1	-3.3
CCn1c(=O)c2c(nc(/C=C/c3ccc(OC)c(OC)c3)n2C)n(CC)c1=O [Istradefylline]	-0.775
CC(=O)c1c(C)c2cnc(Nc3ccc(N4CCNCC4)cn3)nc2n(C2CCCC2)c1=O	-0.609
CCN(CC)CC(=O)Nc1c(C)cccc1C	0.846
CCN[C@H]1CN(CCCOC)S(=O)(=O)c2sc(S(N)(=O)=O)cc21 [Brinzolamide]	-0.474
Cc1[nH]c(/C=C2\C(=O)Nc3ccc(S(=O)(=O)N(C)c4cccc(Cl)c4)cc32)c(C)c1C(=O)N1CCN(C)CC1	0.365
CCO[C@@H]1OC(=O)C[C@@H]1NC(=O)[C@@H]1CCCN1C(=O)[C@@H](NC(=O)c1ccc(N)c(Cl)c1)C(C)(C)C	-1.02
Cc1ccc(S(=O)(=O)n2c(N)nc3ccccc32)cc1 [ML130 (Nodinitib-1)]	0.396
N#C[C@@H]1CCCN1C(=O)CNC12CC3CC(CC(O)(C3)C1)C2 [Vildagliptin (LAF-237)]	0.854
Cc1cc(C(N)=O)ccc1-n1c(CCC(=O)O)ccc1-c1ccc(-n2ccnc2)cc1	-0.771
NC(=O)Nc1sc(-c2ccc(F)cc2)cc1C(N)=O	-1.69
Cc1nc2c(-c3cnc(N)nc3)nc(N3CCOCC3)nc2n1C(C)C	1.07
Cc1c(NC(=O)c2ccc(C(C)(C)C)cc2)cccc1-c1cn(C)c(=O)c(Nc2ccc(C(=O)N3CCOCC3)cc2)n1	0.702
Oc1nc(-c2ccc(C(F)(F)F)cc2)nc2c1CSCC2	0.167
Oc1ccc2ccccc2c1SSc1c(O)ccc2ccccc12 [1-1-Dithiodi-2-naphthtol]	-0.787
O=S(=O)(NCCNCC=Cc1ccc(Br)cc1)c1cccc2cnccc12	-0.0684
Cc1ccc(C(=O)N(CCCN)[C@@H](c2oc3cc(Cl)ccc3c(=O)c2Cc2ccccc2)C(C)C)cc1	-3.49
CCCS(=O)(=O)Nc1ccc(F)c(C(=O)c2c[nH]c3ncc(-c4ccc(Cl)cc4)cc23)c1F	-0.231

Compound	presynaptic density (Z-score)
O=C(O)Cc1cccc(OCCCN(Cc2cccc(C(F)(F)F)c2Cl)CC(c2ccccc2)c2ccccc2)c1	-1.54
CNC(=O)c1ccc(N2C(=S)N(c3ccc(C#N)c(C(F)(F)F)c3)C(=O)C2(C)C)cc1F [Enzalutamide (MDV3100)]	0.664
CCN(Cc1ccncc1)C(=O)C(CO)c1ccccc1 (centres undefined) [Tropicamide]	-0.597
CNC(=C[N+](=O)[O-])NCCSCc1ccc(CN(C)C)o1 [Ranitidine]	-0.33
Cc1ccc(S(=O)(=O)OCC(=O)Nc2ccc(C(=O)O)c(O)c2)cc1	-0.554
NC1(Cc2ccc(Cl)cc2)CCN(c2ncnc3[nH]ccc23)CC1	-0.622
CCOc1nc2cccc(C(=O)O)c2n1Cc1ccc(-c2ccccc2-c2nnn[nH]2)cc1 [Candesartan]	0.323
C=CCn1c(=O)c2cnc(Nc3ccc(N4CCN(C)CC4)cc3)nc2n1-c1cccc(C(C)(C)O)n1	1.16
COc1cc(F)c(C(C)C)cc1-c1ccc(C(F)(F)F)cc1CN1C(=O)O[C@H](c2cc(C(F)(F)F)cc(C(F)(F)F)c2)[C@@H]1C [Anacetrapib (MK-0859)]	-0.588
Cc1cc(OCCCS(C)(=O)=O)cc(C)c1-c1cccc(COc2ccc3c(c2)OC[C@H]3CC(=O)O)c1	-0.294
Cc1cccc(-c2nn3c(c2-c2ccnc4ccc(C(N)=O)cc24)CCC3)n1	0.336
CC(=O)c1cc([N+](=O)[O-])c(Sc2ccc(F)cc2F)s1	0.25
Cc1nn(-c2ccccc2)c(C)c1C=NN1CCN(Cc2ccccc2)CC1	-0.2
O=C(/C=C/c1cccc(S(=O)(=O)Nc2ccccc2)c1)NO [Belinostat(PXD101)]	2.26
CNC(=O)c1cc(Oc2ccc(NC(=O)Nc3cc(C(C)(C)C)nn3-c3ccc4ncccc4c3)c(F)c2)ccn1 [DCC-2036 (Rebastinib)]	0.594
COc1ccccc1Oc1c(NS(=O)(=O)c2ccc(C(C)(C)C)cc2)nc(-c2ncccn2)nc1OCCO [Bosentan Hydrate]	0.531
CCCCCCCCc1ccc(CCC(N)(CO)CO)cc1 [Fingolimod (FTY720) HCl]	0.342
CCOC(=O)C1=C(COCCN)NC(C)=C(C(=O)OC)C1c1ccccc1Cl (centres undefined)	-1.97
COc1cccc2c1C(=O)c1c(O)c3c(c(O)c1C2=O)C[C@@](O)(C(C)=O)C[C@@H]3O[C@H]1C[C@H](N)[C@H](O)[C@H](C)O1 [Daunorubicin HCl]	0.0215
